The values below come from PubChem BioAssay.

Assay [1] deals with Human papillomavirus type 1a protein E7 (residues 44-93). The assay can be described thus: HPV1a E7 fragment binders on microarrays, primary screen, biochemical, small-molecule microarray, residues 44-93, 635 nm fluorescence (AID 1108).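 Also: E7 fragment applied at 1 µg/mL in TBST for 1 h at 4 C; score combines spot fluorescence with its signal to noise ratio.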 The following applies: small-molecule microarray binding, fluorescence 635 nm; higher = more signal.
Assay [2] in a line: modulators of HCV replicon luciferase signal, primary screen, HCV replication inhibitor project, Huh7 cells, luciferase reporter (AID 1109).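 Also: huh7 hepatoma cells harbouring a luciferase neomycin HCV replicon reporter; luciferase luminescence as measure of HCV replicon replication; test concentration not given here.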 The following applies: 48 h, higher = more signal. Background: In antiviral work, replicon cells carry a viral genome segment that copies itself.
For assay [3], the target named is Left-right determination factor 2 (Homo sapiens) (UniProt O00292). In words: LEFTY2 binders on small-molecule microarrays, primary screen, biochemical, small-molecule microarray, 635 nm fluorescence scan (AID 1110). The following applies: LEFTY2 binding, higher = more signal.
Sequence of Left-right determination factor 2 (Homo sapiens) (O00292 whole entry, looked up): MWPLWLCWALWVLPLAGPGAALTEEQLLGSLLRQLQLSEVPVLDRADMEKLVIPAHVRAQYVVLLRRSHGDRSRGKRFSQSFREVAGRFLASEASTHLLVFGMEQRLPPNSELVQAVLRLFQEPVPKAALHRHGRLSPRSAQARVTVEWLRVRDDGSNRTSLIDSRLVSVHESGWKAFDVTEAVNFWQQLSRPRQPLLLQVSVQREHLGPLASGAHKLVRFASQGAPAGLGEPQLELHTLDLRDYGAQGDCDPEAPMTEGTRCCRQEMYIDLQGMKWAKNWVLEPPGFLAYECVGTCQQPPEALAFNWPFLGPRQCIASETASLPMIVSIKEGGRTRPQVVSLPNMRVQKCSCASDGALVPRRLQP
Assay [4] addresses Calmodulin-1 (Homo sapiens) (UniProt P0DP23). The assay can be described thus: CALM1 binders on microarrays, EGTA buffer, profiling panel, biochemical, small-molecule microarray, Cy5-labelled CALM1 (AID 1111).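 Also: labelled calmodulin applied in Tris saline Tween buffer holding calcium plus EGTA and DTT.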 Particulars: Cy5-CALM1 binding fluorescence, higher = more signal.
The target is the same in assay [5]. The assay can be described thus: calcium-bound CALM1 binders on microarrays, profiling panel, artefact control for SMM control-protein annotation, biochemical, small-molecule microarray, Cy5-labelled CALM1, plus calcium (AID 1112).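 Also: score merges spot fluorescence with signal to noise from triplicate slides.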 Particulars: Cy5-CALM1 binding fluorescence, higher = more signal.
Assay [6] can be described thus: small-molecule microarray binders of probe aWnt5a, primary screen, biochemical, biotinylated probe, 635/667 nm fluorescence (AID 1113).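 Also: score merges 667 nm fluorescence intensity with signal-to-noise per printed feature.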 The following applies: higher = more signal.
Assay [7] can be described thus: small-molecule microarray binders of probe aShh, primary screen, biochemical, biotinylated probe, 635/667 nm fluorescence (AID 1114).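 Also: probe is biotin-labelled aShh protein from a stem cell growth factor screen; measures binding of labelled protein to compounds printed on the slide; score merges feature fluorescence at 667 nm with signal-to-noise.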 The following applies: higher = more signal.
Assay [8] in a line: small-molecule microarray binders of probe aNog, primary screen, biochemical, biotinylated probe, 635/667 nm fluorescence (AID 1115).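 Also: probe is biotinylated aNog protein used at 0.15 µg/mL for 1 h at 4 C; z-score combines 667 nm fluorescence of each spot with its signal to noise.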 The following applies: higher = more signal.
For assay [9], the target named is Torsin-1A-interacting protein 1 (Homo sapiens) (UniProt Q5JTV8). The assay can be described thus: LAP1 binders from COS7 cell lysate, primary screen, small-molecule microarray, 635/667 nm fluorescence (AID 1116). Particulars: COS7-hLAP1 lysate binding, 635 nm fluorescence, higher = more signal.
Sequence of Torsin-1A-interacting protein 1 (Homo sapiens) (Q5JTV8 whole entry, looked up): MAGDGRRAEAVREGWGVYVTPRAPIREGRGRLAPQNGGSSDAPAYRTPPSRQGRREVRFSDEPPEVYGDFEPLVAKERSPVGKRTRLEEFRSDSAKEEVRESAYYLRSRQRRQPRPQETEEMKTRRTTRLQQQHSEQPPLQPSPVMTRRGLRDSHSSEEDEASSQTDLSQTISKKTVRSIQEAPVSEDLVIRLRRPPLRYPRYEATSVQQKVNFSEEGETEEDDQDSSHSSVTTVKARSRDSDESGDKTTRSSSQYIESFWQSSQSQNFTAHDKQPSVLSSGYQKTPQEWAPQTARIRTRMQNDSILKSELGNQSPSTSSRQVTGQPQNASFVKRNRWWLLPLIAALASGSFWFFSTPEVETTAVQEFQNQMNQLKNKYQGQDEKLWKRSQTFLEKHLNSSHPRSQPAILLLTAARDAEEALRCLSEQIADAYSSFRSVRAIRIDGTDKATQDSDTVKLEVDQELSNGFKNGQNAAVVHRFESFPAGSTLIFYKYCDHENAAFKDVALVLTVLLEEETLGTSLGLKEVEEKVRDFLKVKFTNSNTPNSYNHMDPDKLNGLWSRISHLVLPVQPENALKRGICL
Assay [10] addresses Alpha-bungarotoxin (Bungarus multicinctus) (UniProt P60615). In words: alpha-bungarotoxin binders on microarray, profiling panel, artefact control for SMM control protein annotation, biochemical, small-molecule microarray, Alexa647 label, 635/667 nm fluorescence (AID 1117). Particulars: alpha-BTX-A647 binding fluorescence, higher = more signal.

Sequence of Alpha-bungarotoxin (Bungarus multicinctus) (P60615 whole entry, looked up): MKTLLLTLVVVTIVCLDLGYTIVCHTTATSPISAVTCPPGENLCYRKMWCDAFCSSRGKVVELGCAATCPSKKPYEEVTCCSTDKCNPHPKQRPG

With `CC(C)C(CO)N1C(=O)[C@@H]2C3C(=O)OCCC/C=C\[C@H]3OC23C=CCN(c2ccc4ccccc4c2)C(=O)[C@@H]13` (stereo not given in full), the composite z-score was -0.812 in assay [1]; -1.43 in assay [3]; -0.14 in assay [4]; -0.132 in assay [5]; -0.0405 in [6]; -0.0822 in assay [7]. In addition, the composite z-score was 0.117 in assay [8], -0.427 in assay [9] and -0.287 in [10]. The molecule further had a z-score in assay [2] of -1.23.
With `CC(CO)N1C(=O)[C@]2(C)C3C(=O)OCCC/C=C\[C@H]3OC23C=CCN(c2ccc(Cl)cc2)C(=O)[C@@H]13` (stereo not given in full), the composite z-score is -0.886 in [1]; -0.945 in assay [3]; -0.275 in [4]; 0.079 in assay [5]; -0.0573 in assay [6]; -0.243 in [7]. Besides, the composite z-score was -0.318 in assay [8], -0.549 in [9] and -0.358 in [10]. This molecule also came in with a z-score in [2] of 0.636.
As for `CC(CO)N1C(=O)[C@@H]2[C@H]3C(=O)OCC=C[C@H]3OC23C=CCN(Cn2nnc4ccccc42)C(=O)[C@@H]13` (stereo not given in full), the composite z-score in assay [1] is -0.931; in assay [3] it was -1.4; in assay [4], -0.196; in [5], 0.0507; in assay [6] it was -0.13; in assay [7] it was -0.117. Further, the composite z-score in assay [8] was 0.0517; in assay [9] it was -0.607; in [10], -0.975. This molecule returned a z-score in assay [2] of 0.0368.
In the case of `COc1cc2c(cc1O)C(c1cccs1)N(Cc1cc3c(cc1Br)OCO3)CC2` (stereo not given), the composite z-score was 1.48 in [1]; 0.236 in assay [3]; 1.88 in assay [4]; 0.602 in assay [5]; -0.0286 in assay [6]; 0.23 in assay [7]. Further, the composite z-score in assay [8] turned out to be 1.03; in assay [9] it was 1.14; in assay [10], 2.08. In addition, in [2], the z-score was -2.05.
Regarding `C#CCN([C@@H](Cc1ccccc1)C(=O)OC)[C@@H](/C=C/C1CC1)[C@H](O)Cc1ccccc1`, the composite z-score in assay [1] is -0.447; in assay [3] it was 0.0156; in [4], -0.979; in assay [5], -1.54; in assay [6] it was -0.217; in [7] it was -0.0553. The composite z-score in assay [8] was -0.352; in [9], 0.483; in assay [10], 0.0673. Besides, the z-score in assay [2] is -3.13.
Take `CCCCCN1CC=CC23O[C@@H]4/C=C\CCC(C)OC(=O)C4[C@H]2C(=O)N(C(CO)C(C)C)[C@@H]3C1=O` (stereo not given in full): the composite z-score in assay [1] was -0.333; in assay [3] it was -0.214; in assay [4] it was -0.983; in assay [5], -0.876; in assay [6], -0.172; in assay [7] it was -0.469. Further, the composite z-score is -0.463 in [8], 0.163 in assay [9] and 0.0325 in assay [10]. This molecule had a z-score in assay [2] of -1.64.
Consider `CC1=C2[C@@H](CCc3ccccc3)OB(O)C[C@@H]2[C@@H]2C(=O)N(C)C(=O)[C@@H]2C1`, for which the composite z-score in [1] was 0.135; in [3], 0.173; in assay [4], 0.0309; in assay [5], -0.338; in [6], -0.0519; in assay [7], 0.0469. The values for the composite z-score in assay [8], in [9] and in assay [10] were -0.137, 0.284 and 0.769, respectively. Also, in assay [2], the z-score is -0.779.
Take `CCC1=C2CN(Cc3ccccc3)[C@@H](C(=O)Cc3ccccc3)C2C=CCC1` (stereo not given in full): the composite z-score is 1.4 in assay [1]; 0.133 in assay [3]; -0.0133 in assay [4]; -0.429 in assay [5]; -0.124 in [6]; -0.211 in [7]. Moreover, the results for the composite z-score in [8], in assay [9] and in assay [10] were -0.185, 0.0878 and 0.0601, respectively. The z-score in assay [2] was -0.618.
With `C=C(COC)C(=O)CC[C@@H](OC(C)=O)c1cccc(OCCO)c1`, the composite z-score in [1] is -0.297; in [3] it was -0.278; in assay [4] it was -0.582; in assay [5], -0.909; in assay [6] it was -0.0403; in [7], -0.214. Further, the composite z-score in [8] was -0.0827; in assay [9] it was 0.578; in assay [10], -0.485. The molecule also showed a z-score in assay [2] of -2.41.
With `CC(C)N1CC=CC23O[C@@H]4C=CCCOC(=O)C4[C@H]2C(=O)N(CCCO)[C@@H]3C1=O` (stereo not given in full), the composite z-score in assay [1] is 0.0707; in assay [3], -0.539; in assay [4] it was -0.544; in assay [5] it was -0.694; in assay [6], -0.145; in assay [7], -0.0769. Also, the composite z-score is -0.0546 in assay [8], 0.263 in assay [9] and -0.659 in assay [10]. Also, the z-score in [2] was -1.15.
Turning to `CC1CC/C=C\[C@H]2OC34C=CCN(C(C)C)C(=O)[C@H]3N(CCO)C(=O)[C@@H]4C2C(=O)O1` (stereo not given in full), the composite z-score was -0.21 in assay [1]; -1.6 in [3]; -0.377 in assay [4]; 0.0947 in assay [5]; -0.202 in assay [6]; 0.0062 in [7]. Also, the figures for the composite z-score in [8], in assay [9] and in assay [10] were -0.0926, -0.241 and -1.22, respectively. The molecule further gave a z-score in assay [2] of -0.566.
As for `C=CCOC(=O)[C@@H]1[C@H]2C(=O)O[C@H](c3ccccc3)[C@H](c3ccccc3)N2[C@H](c2ccc(OCCOC(=O)[C@@H]3C[C@@H]4C(=O)N[C@@H](CCCC[N+](C)(C)C)C(=O)N4[C@@H]3c3ccc(O)cc3)cc2)[C@@]12C(=O)Nc1ccc(I)cc12`, the composite z-score is 1.41 in assay [1]; 0.459 in assay [3]; -0.14 in assay [4]; -0.521 in [5]; -0.112 in assay [6]; 0.614 in assay [7]. The composite z-score came out at 0.559 in assay [8], 1.36 in assay [9] and 0.923 in [10]. Besides, the z-score in assay [2] is -0.282.
`COCC(=C=CC[C@H](O)c1ccccc1OCCO)C[C@H](O)c1ccccn1`: the composite z-score in assay [1] was -0.0881; in [3], 0.155; in assay [4], -0.0135; in [5], -0.411; in assay [6], -0.18; in assay [7] it was -0.214. The composite z-score is -0.173 in [8], -0.191 in [9] and -0.0928 in assay [10]. Further, the z-score in assay [2] is -0.267.
As to `NC(=O)NCC#Cc1ccc2c(c1)[C@]1(C(=O)N2)[C@H](c2ccccc2OCCO)N2[C@H](c3ccccc3)[C@H](c3ccccc3)OC(=O)[C@H]2[C@@H]1C(=O)NC[C@H](O)c1ccccc1`, the composite z-score in assay [1] is 1.36; in [3] it was -0.568; in assay [4], -0.157; in assay [5], 0.501; in [6], -0.0981; in assay [7], 0.0141. Also, the composite z-score in [8] was -0.213; in [9], 0.395; in assay [10], 1.1. This molecule showed a z-score in assay [2] of -0.651.
`COCCCNC(=O)[C@@H]1c2ccccc2C(=O)N(C(C)C)[C@H]1c1ccc(CO)cc1`: the composite z-score in assay [1] was -1.72; in assay [3], 0.0506; in assay [4], 0.355; in [5] it was 0.254; in assay [6], -0.0828; in assay [7], -0.221. For the same molecule, the figures for the composite z-score in assay [8], in assay [9] and in [10] were -0.1, 0.846 and 0.886, respectively. For the same molecule, the z-score in [2] is -0.183.
For the molecule `COc1ccccc1CN1C(=O)c2ccccc2[C@](Cc2ccccc2I)(C(=O)O)[C@@H]1c1ccc(CO)cc1`, the composite z-score in [1] was 1.42; in assay [3], 0.717; in assay [4] it was 1.36; in assay [5], 0.477; in assay [6], -0.123; in assay [7] it was 0.336. The composite z-score in [8] worked out at 0.182; in [9] it was 0.152; in assay [10], 1.21. In assay [2], this molecule showed a z-score of -0.127.
